Consider 19 compounds from PubChem BioAssay.

Values without a mark were called inactive.

This assay can be described thus: A549 lung cancer cell viability effects, profiling panel, resazurin fluorescence, 24 h, PK04 Diversity Set (AID 1171). Also: test concentration not given here. To be noted: higher = more signal, called active from +8 up or from −8 down. (In general: The colour change of resazurin is a common sign of viable cells or microbes.)
As for `O=C1O[C@@H](c2ccccc2)[C@@H](c2ccccc2)N2[C@@H](c3ccc(OCCO)cc3)[C@]3(C(=O)Nc4ccc(C#CC5=CCCCC5)cc43)[C@@H](C(=O)N3CCCCCCC3)[C@H]12`, the z-score was -0.207. In the case of `O=C(O)[C@@]1(CCS(=O)(=O)c2ccccc2)N=C(c2ccc(OCCCO)cc2)O[C@H]1c1ccccc1` it was 0.761; in that of `C=CCNC(=O)[C@@H]1[C@H]2C(=O)O[C@H](c3ccccc3)[C@H](c3ccccc3)N2[C@H](c2ccc(OCCO)cc2)[C@@]12C(=O)N(C(=O)OCCOC)c1ccc(C#CCC(C(=O)OC)C(=O)OC)cc12`, 0.185. As for `[N-]=[N+]=Nc1ccccc1C[C@@]1(C(=O)N2CCCCC2)N=C(c2ccc(OCCCO)cc2)O[C@@H]1c1ccccc1`, the z-score was 1.41. In the case of `CC(=O)n1cc(C(O)C2C=CC3C(=O)NC(=O)C3N2Nc2ccccn2)c2ccccc21` (centres undefined) it was -1.02; in that of `O=C1OCCC=C[C@H]2OC34C=CCN(c5ccc(Cl)cc5)C(=O)[C@H]3N(CCCO)C(=O)[C@@H]4C12` (some centres undefined), -0.797; in that of `CC(c1ccccc1)C(O)C1C=CC2C(=O)N(c3ccccc3)C(=O)C2N1Nc1ccccc1` (centres undefined), -1.15. In the case of `CCOC(=O)C[C@H]1[C@H](OC(=O)c2ccc(-c3ccccc3)cc2)[C@@H](NC(=O)c2ccccc2)c2cc(OCCCO)ccc2N1C(=O)c1ccc2ccccc2n1` it was -0.264; in that of `CCCCN1CC=CC23O[C@@H]4C=CCOC(=O)[C@@H]4[C@H]2C(=O)N(CCCCCCO)[C@@H]3C1=O` (some centres undefined), -0.499.

For the compound `COc1ccc(-c2cc3c(c(Cc4ccccc4)n2)[Si](C(C)C)(C(C)C)OC3)cn1`, the z-score was 2.17.

Take `COc1cc2c(cc1O)C(c1cccs1)N(Cc1ccc([N+](=O)[O-])o1)CC2` (centres undefined): the z-score is -1.63.

On to `[N-]=[N+]=NCc1ccccc1[C@@H]1OC(c2ccc(OCCCO)cc2)=N[C@]1(CCS(=O)(=O)c1ccccc1)C(=O)N1CCCCC1`, for which the z-score was -0.182. In the case of `CC(C)OC(=O)C=C1C[C@@H](c2cccc(Cl)c2)O[C@@H](c2cccc(Cl)c2)O1` it was 0.146; in that of `Cc1ccc(S[C@]2(C(=O)NCC(C)C)CC(=O)N(Cc3cc(C(F)(F)F)cc(C(F)(F)F)c3)[C@@H]2c2ccc(CO)cc2)cc1`, -0.0187; in that of `O=C(O)[C@H](Cc1ccccc1)n1cc(-c2ccccc2)nn1`, -0.143. In the case of `COC(=O)[C@@]1(Cc2ccc(OC)cc2)[C@H]2c3cc(C(=O)N(C)C)n(Cc4ccc(C(F)(F)F)nc4)c3C[C@H]2CN1C(=O)c1ccccc1` it was 0.248; in that of `CCCCC(O)C1C=CC2C(=O)N(C)C(=O)C2N1N1CCCCC1` (centres undefined), -0.377; in that of `C=CCNC(=O)[C@H]1[C@@H]2C(=O)O[C@@H](c3ccccc3)[C@@H](c3ccccc3)N2[C@@H](c2ccc(O)cc2)[C@]12C(=O)Nc1ccc(C#CCCO)cc12`, 0.437.

With `CO[C@H]1O[C@H](CO)[C@@H](OC(=O)Nc2ccccc2-c2ccccc2)[C@H](OC(=O)Nc2ccccc2-c2ccccc2)[C@@H]1OC(=O)Nc1ccccc1-c1ccccc1`, the z-score is -0.387.
